Assay results published in PubChem BioAssay AID1159580 (chemical genetic matrix, 2015).
“And” between values parts separate entries of the source, which are not always exact repeats. Equal values may be shown once. Hit rate of the full screen: of about 5,500 compounds, about 2,000 (36%) were called active. Not shown: some 18% with an inconclusive outcome. Cut-off read from the data, not from the text of the source: active = normalized growth mostly below about 0.91 (no sharp cut-off); inconclusive = no clear call, values can overlap the other calls; inactive = mostly above about 0.92. Some of the results follow.

Assay: chemical genetic growth profiling, strain panel (AID 1159580);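 note: tested at 20 µM; growth read once vehicle control cultures reached saturation at 30 °C; 1 = growth at the plate median or of vehicle wells; lower values mean less growth of the strain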
Settings: S. cerevisiae deletion strains, growth OD

Measured: normalized growth

C[C@]12CCC3c4ccc(O)cc4CCC3C1CC[C@@H]2O (some centres undefined)
inactive: locus YAL013W, strain DEP1, stronger effect = lower value 1.01 | locus YAL021C, strain ccr4, stronger effect = lower value 0.983 | locus YAL026C, strain drs2, stronger effect = lower value 0.943 | locus YAL030W, strain snc1, stronger effect = lower value 1.01 | locus YBL061C, strain skt5, stronger effect = lower value 0.961 | locus YBR009C, strain hhf1, stronger effect = lower value 0.91 | locus YBR023C, strain chs3, stronger effect = lower value 0.992 | locus YBR171W, strain sec66, stronger effect = lower value 1.01 | locus YBR229C, strain ROT2, stronger effect = lower value 1.01 | locus YBR231C, strain swc5, stronger effect = lower value 0.946 | locus YBR279W, strain paf1, stronger effect = lower value 0.993 | locus YCL011C, strain gbp2, stronger effect = lower value 0.988 | locus YCL016C, strain dcc1, stronger effect = lower value 0.975 | locus YCL029C, strain bik1, stronger effect = lower value 0.996 | locus YCL061C, strain MRC1, stronger effect = lower value 0.988 | locus YCL069W, strain vba3, stronger effect = lower value 1.01 | locus YCR088W, strain abp1, stronger effect = lower value 1.03 | locus YDL005C, strain med2, stronger effect = lower value 1.02 | locus YDL035C, strain GPR1, stronger effect = lower value 0.912 | locus YDL040C, strain nat1, stronger effect = lower value 1.02 | locus YDL074C, strain BRE1, stronger effect = lower value 0.882 | locus YDL101C, strain DUN1, stronger effect = lower value 1 | locus YDL185W, strain tfp1, stronger effect = lower value 0.979 | locus YDL192W, strain arf1, stronger effect = lower value 0.958 | locus YDR001C, strain nth1, stronger effect = lower value 1.03 | locus YDR069C, strain doa4, stronger effect = lower value 1 | locus YDR101C, strain arx1, stronger effect = lower value 0.958 | locus YDR150W, strain NUM1, stronger effect = lower value 1.03 | locus YDR159W, strain sac3, stronger effect = lower value 0.954 | locus YDR162C, strain NBP2, stronger effect = lower value 0.987 | locus YDR297W, strain sur2, stronger effect = lower value 0.992 | locus YDR318W, strain mcm21, stronger effect = lower value 0.996 | locus YDR334W, strain swr1, stronger effect = lower value 1.02 | locus YDR335W, strain msn5, stronger effect = lower value 0.985 | locus YDR388W, stronger effect = lower value 0.997 | locus YDR502C, strain sam2, stronger effect = lower value 0.973 | locus YEL003W, strain gim4, stronger effect = lower value 0.921 | locus YEL037C, strain rad23, stronger effect = lower value 1.02 | locus YEL061C, strain CIN8 (second series), stronger effect = lower value 1.01 | locus YEL061C, strain CIN8, stronger effect = lower value 1.02 | locus YER015W, strain faa2, stronger effect = lower value 0.981 | locus YER016W, strain bim1, stronger effect = lower value 0.969 | locus YER110C, stronger effect = lower value 0.989 | locus YER111C, strain swi4, stronger effect = lower value 1.03 | locus YER155C, strain BEM2 (second series), stronger effect = lower value 1.04 | locus YER155C, strain BEM2, stronger effect = lower value 1.03 | locus YER167W, strain BCK2, stronger effect = lower value 1 | locus YFR010W, strain ubp6, stronger effect = lower value 1 | locus YGL078C, strain dbp3, stronger effect = lower value 0.934 | locus YGL086W, strain mad1, stronger effect = lower value 0.953 | locus YGL167C, strain pmr1, stronger effect = lower value 1.01 | locus YGL173C, strain kem1, stronger effect = lower value 0.968 | locus YGL227W, strain vid30, stronger effect = lower value 1.03 | locus YGL240W, strain doc1, stronger effect = lower value 0.96 | locus YGL248W, strain PDE1, stronger effect = lower value 0.981 | locus YGR078C, strain PAC10, stronger effect = lower value 0.967 | locus YGR135W, strain pre9, stronger effect = lower value 0.949 | locus YHR013C, strain ard1, stronger effect = lower value 0.996 | locus YHR027C, strain rpn1, stronger effect = lower value 1.01 | locus YHR030C, strain SLT2, stronger effect = lower value 1.03 and 0.961 | locus YHR079C, strain IRE1 (second series), stronger effect = lower value 1.01 | locus YHR079C, strain IRE1, stronger effect = lower value 0.954 | locus YHR094C, strain hxt1, stronger effect = lower value 1.01 | locus YHR129C, strain ARP1, stronger effect = lower value 1 | locus YHR142W, strain chs7, stronger effect = lower value 0.891 | locus YHR200W, strain rpn10, stronger effect = lower value 1 | locus YIL066C, strain RNR3, stronger effect = lower value 0.955 | locus YIL073C, strain SPO22, stronger effect = lower value 0.936 | locus YIL125W, strain kgd1, stronger effect = lower value 1 | locus YIR030C, strain dcg1, stronger effect = lower value 1 | locus YJL092W, strain hpr5, stronger effect = lower value 1.03 | locus YJL095W, strain BCK1 (second series), stronger effect = lower value 0.997 | locus YJL095W, strain BCK1, stronger effect = lower value 0.978 and 0.961 | locus YJL115W, strain asf1, stronger effect = lower value 1.02 | locus YJL129C, strain trk1, stronger effect = lower value 0.889 | locus YJL134W, strain LCB3, stronger effect = lower value 1.02 | locus YJL154C, strain vps35, stronger effect = lower value 1.02 | locus YJL166W, strain qcr8, stronger effect = lower value 0.971 | locus YJL168C, strain set2, stronger effect = lower value 0.997 | locus YJL187C, strain SWE1 (second series), stronger effect = lower value 0.966 | locus YJL187C, strain SWE1, stronger effect = lower value 1.01 | locus YJR043C, strain POL32, stronger effect = lower value 0.938
active: locus YBR021W, strain FUR4, stronger effect = lower value 0.783 | locus YDR137W, strain rgp1, stronger effect = lower value 0.83 | locus YDR195W, strain ref2 1.27 [resistant] | locus YDR392W, strain spt3, stronger effect = lower value 0.639 | locus YGL253W, strain hxk2, stronger effect = lower value 0.895 | locus YGR252W, strain gcn5, stronger effect = lower value 0.735 | locus YJL164C, strain tpk1, stronger effect = lower value 0.916
